Screens (PubChem)
Many of the other results were omitted from the sample, so hits are more common in it than they were.
12-LOX inh: Primary qHTS assay for inhibitors of human arachidonate 12S-lipoxygenase (ALOX12): Round 2 | purified 12hLO, xylenol orange hydroperoxide absorbance | Potency, µM (series often up to 108 µM), without a hit: at the top dose activity change, negative = inhibition, hits mostly inhibitors | 580,000 tested, 1.1% active; further: potency means the concentration at half of the fitted maximal effect
Target sequence (P18054 whole entry, looked up): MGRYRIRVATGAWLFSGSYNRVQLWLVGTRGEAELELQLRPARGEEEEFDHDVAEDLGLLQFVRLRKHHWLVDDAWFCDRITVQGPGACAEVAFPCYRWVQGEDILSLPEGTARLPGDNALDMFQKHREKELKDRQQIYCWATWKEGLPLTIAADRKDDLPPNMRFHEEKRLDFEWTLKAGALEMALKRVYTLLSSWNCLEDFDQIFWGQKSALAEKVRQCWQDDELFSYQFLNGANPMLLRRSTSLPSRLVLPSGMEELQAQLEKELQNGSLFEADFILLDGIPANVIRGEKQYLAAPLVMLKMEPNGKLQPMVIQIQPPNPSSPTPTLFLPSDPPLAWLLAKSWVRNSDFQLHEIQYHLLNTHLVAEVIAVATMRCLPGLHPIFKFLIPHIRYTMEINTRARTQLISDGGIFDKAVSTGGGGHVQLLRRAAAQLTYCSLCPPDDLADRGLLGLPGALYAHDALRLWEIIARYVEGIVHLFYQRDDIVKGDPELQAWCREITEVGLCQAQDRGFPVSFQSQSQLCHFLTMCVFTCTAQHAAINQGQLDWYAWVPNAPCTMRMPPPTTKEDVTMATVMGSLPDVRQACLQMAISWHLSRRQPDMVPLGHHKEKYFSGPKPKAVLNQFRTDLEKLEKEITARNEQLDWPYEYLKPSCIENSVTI
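Purified human 12hLO at 150 nM in 25 mM Hepes, 0.01% Triton X-100, pH 7.0, preincubated 15 min at room temperature with compound. Reaction started with 40 uM arachidonic acid, 30 min at room temperature. Hydroperoxide measured by Fe-xylenol orange, 573/405 nm absorbance ratio.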
HT1080 IDH1KD tx: qHTS for induction of synthetic lethality in tumor cells producing 2HG: qHTS for the HT-1080-IDH1KD cell line; HT-1080 IDH1 knockdown viability, ATP luminescence, 48 h; Potency, µM (top dose mostly 46.1 µM), for inactives: at the top dose activity, negative = toxicity, most hits filed as cytotoxic; 360,000 tested, 2% active; AID 686971, 2013;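 further: potency means the concentration at half of the fitted maximal effect; 0% = DMSO wells and -100% = cell-free medium wells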
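HT-1080-IDH1KD cells (IDH1 knocked down), 750/well in RPMI with 5% FBS, treated with compound 48 h at 37 degrees C. Viability by CellTiter-Glo luminescence, normalised to DMSO and no-cell wells; concentration-response curves classed.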
IL1B secr inh: qHTS for Inhibitors of Inflammasome Signaling: IL-1-beta AlphaLISA Primary Screen. THP-1 LPS/ATP IL-1B secretion, AlphaLISA, 16 h; hits give low values. activity change, % at 57.5 µM. 360,000 tested, 4.7% active; in the data active means activity change below about -50%; inconclusive means mostly about -30% to -49%
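THP-1 cells pretreated 1 hr with compounds (up to 57.5 uM final), then stimulated with LPS (250 ng/mL final) plus ATP (1.25 mM final); secreted IL-1B measured by AlphaLISA after 16 hr, decreased signal indicating inhibition.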
HT1080-NT tox: qHTS for induction of synthetic lethality in tumor cells producing 2HG: qHTS for the HT-1080-NT fibrosarcoma cell line | Potency, µM (doses to about 46.1 µM), inactives show top-dose activity, negative = less viability, usual class: cytotoxic | HT-1080-NT fibrosarcoma viability, CellTiter-Glo ATP luminescence, 48 h | 360,000 tested, 1.6% active;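 further: NT is the 2HG producing partner of a matched IDH1 knockdown line; potency means the concentration at half of the fitted maximal effect; 0% = DMSO-treated cells and -100% = media-only wells without cells; nearly all actives have a fitted effect of over 55% in size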
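Compounds were tested in concentration-response format on HT-1080-NT cells for 48 hours at 37 degrees C. Cell viability came from CellTiter-Glo luminescence; curves were classified by r2, response magnitude and activity.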
DT40 TDP1 CPT: qHTS for Inhibitors of human tyrosyl-DNA phosphodiesterase 1 (TDP1): qHTS in cells in presence of CPT; chicken DT40 Tdp1-/-;hTDP1 cells + 20 nM CPT, ATP luminescence, 48 h; Potency, µM (series often up to 46.2 µM), for the others: at the top dose activity change, negative = growth inhibition, usual class: inhibitors; 420,000 tested, 12% active; AID 686979, 2013; further: potency means the concentration at half of the fitted maximal effect; nearly all actives have a fitted effect of over 55% in size
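Chicken DT40 Tdp1-/- cells stably complemented with human TDP1 were seeded at 400 cells/well in medium containing 20 nM camptothecin, exposed to pin-transferred compounds, and grown at 37 °C for at least 48 hr. Viability was read as ATP luminescence.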
TDP1 cell noCPT: qHTS for Inhibitors of human tyrosyl-DNA phosphodiesterase 1 (TDP1): qHTS in cells in absence of CPT. DT40 Tdp1-/- hTDP1 cells, no CPT, ATP luminescence, 48 h. 420,000 tested, 15% active. Potency, µM (highest dose often 46.2 µM), without a hit: top-dose activity change, negative = growth inhibition, most hits filed as inhibitors; further: potency means the concentration at half of the fitted maximal effect; nearly all actives have a fitted effect of over 55% in size
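Chicken DT40 Tdp1-/- cells stably complemented with human TDP1 were seeded at 400 cells/well with DMSO in place of 20 nM camptothecin. After compound pinning, cells grew at least 48 hr at 37 °C; viability read by CellTiter-Glo luminescence.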
* hit, by the source's call; ? = inconclusive; . = no result given; [ ] = remark or other dose. Unless noted, the call rests on the fitted dose curve; in most records, active means well fitted curve in the direction sought with a large enough effect; inconclusive means small, poorly fitted or top-dose-only effect, or another doubt; inactive means no such curve, though single readings can be large; an effect the other way counts as inactive or inconclusive. Unless noted, on the % scale 0 is the no-effect control and ±100 the full control effect.

SMILES | 12-LOX inh | HT1080 IDH1KD tx | IL1B secr inh | HT1080-NT tox | DT40 TDP1 CPT | TDP1 cell noCPT
COc1ccc(C(=O)N2CC3(Cc4ccccc4N(C(C)=O)C3)C2)cc1 | 41.3% | . | . | . | . | .
COc1ccc(CCC(=O)Nc2ccc(OC)c(S(=O)(=O)N3CCCCC3)c2)cc1OC | 47.8% | -20.5% | 0.0 | 2.6% | 20.6µM* | ?
Cc1nc2ccccc2c(=O)n1Cc1ccco1 | 179.7% | -1.1% | 15.0 | 5.2% | -5.1% | -18.3%
Cc1cc(C(=O)NC2CCCc3c2cnn3-c2cccc(C)c2C)no1 (configuration not stated) | 0.0% | ? | -3.3 | -25.2% | 20.6µM* | 16.4µM*
COc1ccc(-c2noc(CN(Cc3nccn3C)C(C)C)n2)cc1 | 3.5% | 8.3% | 5.4 | -2.1% | -17.8% | ?
CCOc1ccc2c(c1)C(C)=CC(C)(C)N2C(=O)Nc1ccccc1 | . | -0.7% | -7.5 | -0.5% | 5.8µM* | 25.9µM*
Cc1nn(-c2ccccc2)c2[nH]c(=O)c(CNCc3ccc4c(c3)OCO4)cc12 | -2.5% | 13.9% | -15.3 | 4.6% | 18.4µM* | 14.6µM*
CC(CCc1ccccc1)NC(=O)Cn1ccn2nc3c(c2c1=O)CCCC3 (configuration not stated) | -0.4% | . | . | . | . | .
O=C(NC1CCN(Cc2cccc(C(F)(F)F)c2)CC1)C1CC=CCC1 (configuration not stated) | -1.7% | . | . | . | . | .
Cc1cc(C)c(CN2CCN(CCCn3ccc(NC(=O)OCc4ccccc4)nc3=O)CC2)c(C)c1 | ? | -6.3% | -54.7* | -2.4% | 18.4µM* | 18.4µM*
CCOC(=O)c1ccc(N2C(=O)Cc3cc(OC)c(OC)cc3C2c2ccc(OC)cc2)cc1 (configuration not stated) | 1.6% | . | . | . | . | .
COc1ccc(C(=O)N(C)C2CCCc3ccccc32)cc1OC1CCN(C(C)C)CC1 (configuration not stated) | -0.6% | 14.8% | -0.7 | 5.4% | 20.6µM* | ?
CCCC1CCCN(C(=O)Cn2nc(C)c3ccccc3c2=O)CC1 (configuration not stated) | 29.3% | . | . | . | . | .
CC(NC(=O)c1cccc(S(=O)(=O)N2CCN(C)CC2)c1)C1CC2CCC1C2 (configuration not stated) | 11.4% | -3.3% | -6.6 | -9.4% | -13.0% | ?
CN(c1cc(Cl)c2c(c1)OCO2)c1cc2c(c3c1ccn3C)C1CCC2C1 (configuration not stated) | ? | 9.7% | 51.8 | 5.4% | ? | 20.6µM*
COc1cn(CC(=O)Nc2ccc(C(F)(F)F)cc2)c(CN2CCOCC2)cc1=O | -2.1% | . | . | . | . | .
O=C1C=CN2CCCCC2CC1 (configuration not stated) | ? | -0.5% | 66.2 | 2.3% | 10.3µM* | 16.4µM*
Nc1ccc(Oc2ccc3nc(-c4ccccc4)c(-c4ccccc4)nc3c2)cc1 | 0.0% | -6.9% | -58.5* | -9.9% | ? | 20.6µM*
COc1ccccc1-n1cc(CN2CCCC(CO)(Cc3cccc(Cl)c3)C2)cn1 (configuration not stated) | -19.0% | -1.9% | 0.0 | 0.0% | ? | 23.1µM*
O=C(CCCn1c(=O)[nH]c2ccsc2c1=O)N1CCN(c2ccc(Cl)cc2)CC1 | -3.6% | . | . | . | ? | ?
CCCCC[C@H](C)N1C[C@H](COCc2ccccc2)Oc2cc(N3CCC[C@H]3CO)ccc2S1(=O)=O | 42.5% | ? | -55.3* | ? | ? | 20.6µM*
O=C(Cc1ccc([N+](=O)[O-])cc1)Nc1cccnc1 | 18.1% | -3.2% | 8.3 | -4.5% | -25.9% | 17.5%
CCOC(=O)c1[nH]c(C)c(C(=O)OCc2ccccc2F)c1C | -10.4% | 9.2µM* | 18.6 | 11.6µM* | 6.51µM* | 9.2µM*
CSc1ccc(CNc2ncc(-c3ccccc3)n2C)cc1 | ? | . | . | . | ? | 18.4µM*
CCOc1ccccc1NC(=O)Cc1nc(-c2cccs2)oc1C | -6.2% | . | . | . | . | .
SMILES | 12-LOX inh | HT1080 IDH1KD tx | IL1B secr inh | HT1080-NT tox | DT40 TDP1 CPT | TDP1 cell noCPT
Cc1ccccc1C(=O)NCc1coc(-c2cccs2)n1 | 6.4% | . | . | . | . | .
CCC1CCc2nc3sc(C(=O)Nc4ccc(C)cc4)c(N)c3cc2C1 (configuration not stated) | -14.0% | . | . | . | 11.6µM* | 7.31µM*
O=C(COc1ccccc1Cl)Nc1ccc(-c2nc3ccccc3o2)cc1 | -24.2% | . | . | . | . | .
CC(=O)c1sc(Nc2ccc(Oc3ccccc3)cc2)nc1C | -13.0% | ? | 47.5 | ? | ? | 20.6µM*
COc1ccc(OC)c(C(c2nnnn2Cc2ccco2)N2CCN(C)CC2)c1 (configuration not stated) | -16.6% | 0.7% | -11.1 | -6.1% | -3.2% | -0.5%
CNC(=O)c1ccc(Nc2cc(Nc3ccccc3S(=O)(=O)C(C)C)c3cc[nH]c3n2)nc1 | 0.968µM* | . | . | . | . | .
CCc1ccc(S(=O)(=O)NCc2ccc(C(=O)NCCN(Cc3ccccc3)C(C)C)cc2)cc1 | 2.8% | 16.4µM* | -11.6 | ? | 20.6µM* | 13µM*
CC(C)C[C@H]1CN=C(Nc2ccccc2)N1CCc1cccc(F)c1 | . | -16.6% | -52.4* | 3.1% | 10.3µM* | ?
O=c1oc2ccccc2c(NC2CCCCC2)c1NS(=O)(=O)c1cccs1 | 5.2% | . | . | . | . | .
CC(=O)OC1CC(C)(C)N(OC(=O)c2ccccc2)C(C)(C)C1 | 0.0% | 0.5% | -25.8 | -0.1% | ? | 20.6µM*
OC1CC(c2cc(N3CCc4c(Cl)cccc4C3)ncn2)C1 (configuration not stated) | 38.1% | . | . | . | . | .
CC(C)(C)C(C(=O)NC1CCCC1)N1CCN(c2ncccc2C#N)CC1 (configuration not stated) | -12.3% | 4.9% | 3.1 | 0.0% | 16.4µM* | ?
C=CCOC(=O)C1C(=O)CC(C)(O)C(C(=O)OCC=C)C1c1ccc(Cl)cc1 (configuration not stated) | -9.2% | . | . | . | . | .
Cc1cnc(CCNC(=O)NC(C)(C)C)n1Cc1ccccc1 | 96.5% | . | . | . | . | .
Clc1ccc(C[n+]2csc3ccccc32)cc1 | ? | -9.4% | -110.1* | -3.9% | 0.411µM* | 0.517µM*
